# According to PubChem BioAssay:
# Calls of active or inactive are those of the source. Rule as the data show it, unless noted: active = inhibition above about 80%; inactive = the rest.
# How the values were obtained:
# [1] = growth inhibition, single agent or in combination, cell-based, chromothripsis tumors, cisplatin or BGB combos (AID 1671449); conditions: LFS_MB_P medulloblastoma cells;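 also: cells exposed for 96 hours; 0% = vehicle DMSO and 100% = killing by high DMSO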
# [2] = growth inhibition, single agent and combos, cell-based, chromothripsis tumors, cisplatin or BGB combos (AID 1671450); conditions: HDN33 neuroblastoma cells, stronger effect = higher value;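 also: cells exposed to compound for four days; 0% = vehicle DMSO and 100% = cell killing by high DMSO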
# [3] = growth inhibition, single agents and combos, ICB984, cell-based, cisplatin or BGB combos, synergistic combos for chromothripsis tumors (AID 1671451; call rule not given here;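 also: cells exposed for 96 hours before readout; 0% = vehicle DMSO and 100% = killing by high DMSO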); conditions: ICB984 medulloblastoma cells, drug combinations, stronger effect = higher value
# [4] = growth inhibition, single agents and combos, LFS_MB_1R, cell-based, cisplatin or BGB combos, synergistic combos for chromothripsis tumors (AID 1671452); conditions: LFS_MB_1R medulloblastoma cells, stronger effect = higher value;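 also: cells exposed for 96 hours before readout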
# [5] = growth inhibition, single agents and combos, HTB85, cell-based, BGB or cisplatin IC20 combos, synergistic combos for chromothripsis tumors (AID 1671453); conditions: HTB85 osteosarcoma cells, drug combinations, stronger effect = higher value;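 also: cells exposed for 96 hours before readout; 0% = vehicle DMSO and 100% = high DMSO killing control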
# [6] = growth inhibition, single agents and combos, CRL2098, cell-based, BGB or cisplatin IC20 combos, synergistic combos for chromothripsis tumors (AID 1671454); conditions: CRL2098 osteosarcoma cells, drug combinations, stronger effect = higher value;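 also: cells exposed for 96 h before readout; 0% = vehicle DMSO and 100% = killing by high DMSO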
# [7] = growth inhibition, single agents and combos, HD-MB03, cell-based, BGB or cisplatin IC20 combos, synergistic combos for chromothripsis tumors (AID 1671455; in the data active = inhibition above about 83%;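 also: 0% = vehicle DMSO and 100% = high DMSO as cytotoxic control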); conditions: HD-MB03 medulloblastoma cells, stronger effect = higher value
# [8] = growth inhibition, single agents and combos, UWB1.289, cell-based, BGB or cisplatin combos, synergistic combos for chromothripsis tumors (AID 1671456); conditions: UWB1.289 ovarian carcinoma cells, stronger effect = higher value;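 also: cells exposed to compound for four days; 0% = vehicle DMSO and 100% = killing by high DMSO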
# [9] = growth inhibition, single agents and combos, LFS_MB_2R, cell-based, cisplatin combos, synergistic combos for chromothripsis tumors (AID 1671457); conditions: LFS_MB_2R medulloblastoma cells, stronger effect = higher value;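 also: cells exposed to compound for four days before readout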
# [10] = growth inhibition, MDA-MB-436, cell-based, BGB or cisplatin combos, synergistic combos for chromothripsis tumors (AID 1671458; call rule not given here;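 also: cells exposed for 96 hours; 0% = vehicle DMSO and 100% = killing by high DMSO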); conditions: MDA-MB-436 breast carcinoma growth inhibition, drug combinations, stronger effect = higher value
# [11] = UWB1.289_BRCA1 ovarian cancer growth, cell-based, BGB or cisplatin combinations (AID 1671459); conditions: UWB1.289 BRCA1 ovarian carcinoma, drug combinations, stronger effect = higher value
# [12] = drug combination toxicity in non-malignant astrocytes – cell-based, BGB or cisplatin IC20 combos, cytotoxicity control for chromothriptic childhood tumor combination screen (AID 1671460); conditions: Human astrocytes, viability inhibition, drug combinations, at 0.5 µM, stronger effect = higher value;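 also: cells exposed to compounds for 96 hours before viability readout; 0% = vehicle and 100% = killing control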
# [13] = BT084 cell growth, single and combined drugs, ICGC_MB145, cisplatin and BGB IC40 combos (AID 1671461); conditions: BT084 medulloblastoma cells, drug combinations, stronger effect = higher value;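 also: cells exposed to drugs for 96 hours; 0% = vehicle DMSO and 100% = high DMSO full killing control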
# [14] = RCMB18 cell growth, single agent and combined, cisplatin and BGB IC40 combos (AID 1671462); conditions: RCMB18 medulloblastoma cells, stronger effect = higher value;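 also: cells exposed to compound for four days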
# [15] = CRL1545 cell growth, single agent and combined, cisplatin and BGB IC20 combos (AID 1671464); conditions: CRL1545 osteosarcoma cells, stronger effect = higher value;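 also: cells exposed to compound for 96 hours before readout; 0% = vehicle DMSO and 100% = high DMSO killing control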
# [16] = measured here: combination with BGB IC40, at 0.05 µM
# [17] = measured here: with BGB IC20 combination, at 0.5 µM
# [18] = measured here: with cisplatin IC20 combination, at 0.5 µM
# [19] = measured here: combination with cisplatin, at 0.5 µM
# [20] = measured here: combination with cisplatin, at 5 µM
smiles,measurement,setting,value
Cc1c(-c2cnccn2)ssc1=S,inhibition,"[1]; at 0.5 µM, stronger effect = higher value",-20.5% (inactive)
same,inhibition,"[1]; measured here: combination with BGB IC20, at 0.005 µM",-19.2%
same,inhibition,"[1]; measured here: combination with BGB IC40, at 0.005 µM",-19%
same,inhibition,[1]; [16],-17.6%
same,inhibition,"[1]; measured here: combination with cisplatin, at 0.5 µM, stronger effect = higher value",-32.1%
same,inhibition,"[1]; measured here: combination with cisplatin, at 5 µM, stronger effect = higher value",-10.5%
same,inhibition,"[2]; BGB combo, at 5 µM",-58.5%
same,inhibition,[2]; at 0.5 µM,-42% (inactive)
same,inhibition,"[2]; cisplatin combo, at 5 µM",-70%
same,inhibition,[2]; [17],-31.4%
same,inhibition,[2]; [18],-48.3%
same,inhibition,"[2]; single agent, at 5 µM",-46.9%
same,inhibition,"[3]; BGB IC20 combo, at 0.005 µM",-28.8%
same,inhibition,"[3]; BGB IC40 combo, at 0.005 µM",-23.8%
same,inhibition,"[3]; BGB IC40 combo, at 0.05 µM",-8.66%
same,inhibition,[3]; at 0.5 µM,-19.7% (inactive)
same,inhibition,"[3]; cisplatin combo, at 0.05 µM",-8.66%
same,inhibition,"[3]; cisplatin combo, at 0.5 µM",-33.7%
same,inhibition,"[3]; cisplatin combo, at 5 µM",-21.2%
same,inhibition,"[3]; measured here: 5 uM single agent, at 5 µM",-0.147%
same,inhibition,[4]; at 0.5 µM,-48.5% (inactive)
same,inhibition,[4]; [16],12.7%
same,inhibition,[4]; [19],-42.8%
same,inhibition,[4]; [20],-46.1%
same,inhibition,[5]; at 0.5 µM,-26% (inactive)
same,inhibition,"[5]; measured here: with BGB IC20, at 0.5 µM",-48%
same,inhibition,"[5]; measured here: with BGB IC20, at 5 µM",-29.8%
same,inhibition,"[5]; measured here: with cisplatin IC20, at 0.5 µM",-19.3%
same,inhibition,"[5]; measured here: with cisplatin IC20, at 5 µM",6.84%
same,inhibition,"[5]; single agent, at 5 µM",-28%
same,inhibition,[6]; at 0.5 µM,-91.2% (inactive)
same,inhibition,"[6]; measured here: combination with BGB at IC20, at 0.5 µM",-80.8%
same,inhibition,"[6]; measured here: combination with cisplatin at IC20, at 0.5 µM",-109%
same,inhibition,[7]; at 0.5 µM,-13% (inactive)
same,inhibition,"[7]; measured here: combo with BGB at IC20, at 0.5 µM",-1.23%
same,inhibition,"[7]; measured here: combo with cisplatin at IC20, at 0.5 µM",-23%
same,inhibition,[8]; at 0.5 µM,-15.7% (inactive)
same,inhibition,"[8]; measured here: inhibition with BGB combination, at 0.05 µM",-24.2%
same,inhibition,"[8]; measured here: inhibition with cisplatin combination, at 0.05 µM",3.36%
same,inhibition,[9]; at 0.5 µM,-15.7% (inactive)
same,inhibition,[9]; [19],-6.9%
same,inhibition,[9]; [20],-12.4%
same,inhibition,[10]; at 0.5 µM,-20.6% (inactive)
same,inhibition,"[10]; measured here: BGB combination, at 0.5 µM",-19.7%
same,inhibition,"[10]; measured here: BGB combination, at 5 µM",-36%
same,inhibition,"[10]; measured here: cisplatin combination, at 0.5 µM",-33%
same,inhibition,"[10]; measured here: cisplatin combination, at 5 µM",-12.1%
same,inhibition,"[11]; BGB combination, concentration series, at 5 µM",-4.42%
same,inhibition,[11]; at 0.5 µM,-14.9% (inactive)
same,inhibition,"[11]; cisplatin combination, concentration series, at 5 µM",-10.4%
same,inhibition,[12],0.12% (inactive)
same,inhibition,[12]; measured here: combo with BGB IC20,-4.93%
same,inhibition,[12]; measured here: combo with cisplatin IC20,-9.68%
same,inhibition,[13]; at 0.5 µM,-10.9% (inactive)
same,inhibition,"[13]; cisplatin combination, at 0.5 µM",-13.8%
same,inhibition,"[13]; cisplatin combination, at 5 µM",-45.9%
same,inhibition,"[13]; measured here: BGB IC40 combination 0.05 uM, at 0.05 µM",2.43%
same,inhibition,"[13]; single agent, at 5 µM",-13.6%
same,inhibition,[14]; at 0.5 µM,-21% (inactive)
same,inhibition,"[14]; cisplatin combo, at 5 µM",-46.1%
same,inhibition,"[14]; measured here: BGB IC40 combination, at 0.05 µM",-10.6%
same,inhibition,[14]; [19],-54.1%
same,inhibition,"[14]; single agent, at 5 µM",-29.2%
same,inhibition,[15]; at 0.5 µM,-60.7% (inactive)
same,inhibition,[15]; [17],-51%
same,inhibition,[15]; [18],-65.5%
same,inhibition,"[15]; single agent, at 0.05 µM",-3.94%
same,inhibition,"[15]; single agent, at 5 µM",-64.9%
